Test [1] in a line: Viability qHTS for spleen associated tyrosine kinase inhibitor (SYKi) naive MV4-11 cells (AID 1963823). Also: nearly all actives have a fitted effect of over 40% in size. The procedure, abridged:
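Seeding of 500 SYKi-naive MV4-11 cells per well onto pre-dispensed compounds preceded a 72 hr incubation at 37 C. Luminescent CellTiter-Glo signal, read after 10 min at room temperature, reflected viable cells.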

Test [2] is described as follows: Viability qHTS for spleen associated tyrosine kinase inhibitor (SYKi) drug resistant MV4-11 cells (AID 1963824). Also: nearly all actives have a fitted effect of over 35% in size. The procedure, abridged:
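SYK-inhibitor-resistant MV4-11 AML cells were seeded at 500 per well onto compound and cultured 72 hours (37 °C, 5% CO2). CellTiter-Glo was then added, and after 10 min at room temperature, luminescence gave viability.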

Results filed as inconclusive are left out. A number with no mark means an inactive call. Calls of active or inactive are those of the source. Calls follow the shape of the dose curve; as a rule, active = well fitted cell-killing curve with a large enough effect; inconclusive = small, poorly fitted or top-dose-only effect, or effect the other way; inactive = no such curve, though single readings can be large or run the other way.

Among the data in PubChem BioAssay (NCATS) are Potency, viability (% of control) and viability, % of control values, retold here.
Potency is read from the fitted curve at half-maximal effect.

Take `Cc1ccc(C)c(S(=O)(=O)n2cnc3ccccc32)c1`: the Potency entry in test [1] and in test [2] was “inactive” each time.
In the case of `C/C=C(\C)C(=O)O[C@@H]1CC2[C@@H](CC=C3C[C@@H](O[C@H]4C[C@H](OC)[C@H](O[C@H]5C[C@H](OC)[C@H](O[C@@H]6O[C@H](C)[C@@H](O[C@H]7C[C@H](OC)[C@H](O[C@@H]8O[C@H](CO)[C@@H](O)[C@H](O)[C@H]8O)[C@@H](C)O7)[C@H](OC)[C@H]6O)[C@@H](C)O5)[C@@H](C)O4)CC[C@@]32C)[C@@]2(O)CC[C@H](C(C)=O)[C@@]12C` (stereo partly drawn), the viability (% of control) in test [1] was 53.3% [at 9.25 µM]. Besides, the viability, % of control in test [2] is 61.7% [at 9.25 µM].
As for `CO[C@@H]1CC(OC2CCC3(C)C(CCC45CCC(C6=CC(=O)OC6)C(C)(CCC43)C5=O)C2)O[C@H](C)[C@@H]1O[C@@H]1O[C@H](CO[C@@H]2O[C@H](CO)[C@@H](O)[C@H](O)[C@H]2O)[C@@H](O)[C@H](O)[C@H]1O` (stereo partly drawn), the Potency in test [1] is 873 nM (active); in test [2], 778 nM (active).
The corresponding values for `C=C1[C@@H]2[C@H]3OC(=O)C(=C)[C@@H]3CC[C@@](C)(O)[C@@H]2C[C@@H]1O[C@@H]1O[C@H](CO)[C@@H](O)[C@H](O)[C@H]1O` are “inactive” and “inactive”.
Taken in the same sequence, the figures for `C=C1CCC2C(C)(C(=O)O)CC(O)CC2(C)C1CC/C(C)=C/C(=O)O` (stereo not drawn) were “inactive” and “inactive”.
For the compound `COc1cc(O)cc(C)c1C(=O)O[C@H]1[C@@H](OC(C)=O)[C@H](n2ccc(=O)[nH]c2=O)O[C@@H]1CO`, the Potency entry in test [1] and in test [2] was “inactive” each time.
With `CC1(CCC(=O)O)C(=O)C=CC23CC4CC(OC4(C)C2O)C13` (stereo not drawn), the Potency result in test [1] and in test [2] was “inactive” each time.
As for `CSC(=O)OCC1=C[C@@H]2OC(=O)C3=CO[C@@H](O[C@@H]4O[C@H](CO)[C@@H](O)[C@H](O)[C@H]4O)[C@H]1[C@@H]32`, the Potency entry in test [1] and in test [2] was “inactive” throughout.
Take `O=C1CC[C@@H](C(=O)N2CSC[C@H]2C(=O)O)N1`: the Potency entry in test [1] and in test [2] was “inactive” throughout.
As for `C[C@@H]1O[C@@H](O[C@H]2[C@H](OC(=O)C34CCC(C)(C)CC3C3=CCC5C6(C)CC(O)C(O[C@@H]7O[C@H](CO)[C@@H](O)[C@H](O)[C@H]7O)C(C)(C(=O)O)C6CCC5(C)C3(CO)CC4)O[C@H](C)[C@H](O)[C@@H]2O)[C@H](O)[C@H](O)[C@H]1O[C@@H]1OC[C@@H](O)[C@H](O)[C@H]1O` (stereo partly drawn), in test [1], the viability (% of control) was 87% [at 9.25 µM]. In addition, the viability, % of control in test [2] is 109% [at 9.25 µM].
For `CC1(CO)CC2C(O)C(=O)C3(CO)CC3(C)C2C1` (stereo not drawn), the Potency entry in test [1] and in test [2] was “inactive” in each case.
Turning to `CCN(CC)C(=O)c1ccc(Nc2nc(OCC3CCCCC3)c3[nH]cnc3n2)cc1`, the Potency was 1030 nM (active) in test [1] and 1460 nM (active) in test [2].
In the case of `COc1cc(Nc2cnc(C#N)c(O[C@H](C)CN(C)C)n2)ncc1-c1cnn(C)c1`, the Potency was 934 nM (active) in test [1] and 1320 nM (active) in test [2].
On to `CC1(C)CC[C@]2(C(=O)O[C@@H]3O[C@H](CO[C@@H]4O[C@H](CO)[C@@H](O)[C@H](O)[C@H]4O[C@@H]4O[C@H](CO)[C@H](O)[C@H](O)[C@H]4O)[C@@H](O)[C@H](O[C@@H]4O[C@H](CO)[C@@H](O)[C@H](O)[C@H]4O)[C@H]3O)CC[C@]3(C)C(=CCC4[C@@]5(C)CC[C@H](O[C@@H]6OC[C@@H](O)[C@H](O)[C@H]6O)[C@@](C)(C(=O)O)C5CC[C@]43C)[C@@H]2C1` (stereo partly drawn), for which the viability (% of control) in test [1] was 76.7% [at 9.25 µM]. Besides, the viability, % of control in test [2] is 74.7% [at 9.25 µM].
In the case of `O=C(CCCCC1CCCCC1)N1CCC(c2cnc[nH]2)CC1`, the Potency in test [1] was 13000 nM (active); in test [2], 8200 nM (active).
`CC(C)=CCC[C@](C)(O[C@@H]1O[C@H](CO)[C@@H](O)[C@H](O)[C@H]1O)[C@H]1CC[C@]2(C)[C@@H]1[C@H](O)CC1[C@@]3(C)CC[C@H](O)C(C)(C)C3[C@@H](O[C@@H]3O[C@H](CO)[C@@H](O)[C@H](O)[C@H]3O[C@@H]3OC[C@@H](O)[C@H](O)[C@H]3O)C[C@]12C` (stereo partly drawn): the viability (% of control) in test [1] is 84.7% [at 9.25 µM]. The viability, % of control in test [2] was 84.8% [at 9.25 µM].
Take `COC(=O)C(Cc1ccc(OCCn2c(=O)sc3cc(C(=O)c4ccccc4)ccc32)cc1)C(=O)OC`: the Potency in test [1] was 23100 nM (active); in test [2], 18400 nM (active).
Consider `CC(=O)N1CCN(C(=O)Cc2ccc(Nc3ncc(F)c(Nc4ccc(C(=O)Nc5ccccc5Cl)cc4)n3)cc2)CC1`, for which the Potency in test [1] and in test [2] was 517 nM (active) throughout.
In the case of `COc1cc(C[C@H]2COC(=O)[C@@H]2Cc2ccc(O)c(OC)c2)ccc1O`, the Potency entry in test [1] and in test [2] was “inactive” each time.
As to `C=CC(C)(CCC=C(C)C)O[C@@H]1O[C@H](CO)[C@@H](O)[C@H](O)[C@H]1O` (stereo partly drawn), the Potency entry in test [1] and in test [2] was “inactive” throughout.
Turning to `CC1(C)CC[C@]2(C(=O)O)[C@H](O)C[C@]3(C)C(=CCC4[C@@]5(C)CC[C@H](O[C@@H]6O[C@H](CO[C@@H]7OC[C@H](O)[C@H](O)[C@H]7O[C@@H]7OC[C@@H](O)[C@H](O)[C@H]7O)[C@@H](O)[C@H](O)[C@H]6O[C@@H]6O[C@H](CO)[C@@H](O)[C@H](O)[C@H]6O)C(C)(C)C5CC[C@]43C)[C@@H]2C1` (stereo partly drawn), the viability (% of control) in test [1] was 92.2% [at 9.25 µM]. Further, the viability, % of control in test [2] is 103% [at 9.25 µM].
On to `CC(=O)c1[nH]cc(CCC(=O)O)c1CC(=O)O`, for which the Potency in test [1] is 231 nM (active). The Potency entry in test [2] was “inactive”.
The corresponding values for `CC(=O)/C=C/[C@H]1[C@](C)(O)[C@@H](O)[C@H](O)C2C(C)(C)CCC[C@@]21C` (stereo partly drawn) are “inactive” and “inactive”.
For the compound `CC1OC(OC2C(C)OC(OC3C(O)C(CO)OC(O[C@H]4CC[C@@]5(C)C(CC[C@]6(C)C5CC=C5C7[C@@H](C)[C@H](C)CC[C@]7(C(=O)O)CC[C@]56C(=O)O)C4(C)C)C3O)C(O)C2O)C(O)C(O)C1O` (stereo partly drawn), the viability (% of control) in test [1] was 75.5% [at 9.25 µM]. Further, the viability, % of control in test [2] was 78.3% [at 9.25 µM].
